From PubChem
Hits are enriched below; roughly 9.6% of the tested compounds scored in any of these assays.
L major viab: Leishmania major promastigote growth inhibition, primary screen; Leishmania major promastigotes, resazurin fluorescence viability; inhibition, % at 10 µM; 200,000 tested, 9% active; AID 1063, 2008; in the data active = inhibition above about 50%;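 note: promastigotes grown with compound for 44 hours at 28 °C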
Autophagy mod: autophagy modulators in MEF cells, primary screen, imaging, high-content, MEF GFP-LC3 | 190,000 tested, 0.98% active | MEF GFP-LC3 puncta imaging; test concentration mostly 10 µM | AID 463193, 2010 | calls only at 10 µM (by protocol);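 active = percentage of spot-positive cells more than 3 SD above its plate mean, without a fluorescence outlier flag or 80% toxicity; inconclusive = no clear call, values can overlap the other calls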
INS promoter inh: inhibitors of insulin promoter-driven GFP, primary screen, imaging, TRM-6 cells (human fetal islet line), eGFP reporter, cell count; reporter expression induced with tamoxifen; inhibition, % at 2 µM; 130,000 tested, 0.9% active; AID 1273, 2008;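 active = inhibition above the mean plus 3 SD, with well images judged a real hit on visual review, cut at about 60% in these data, passing the limit was not always enough; inconclusive = inhibition over the cutoff but images rejected on review; inactive = inhibition not above the cutoff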
Ins promoter up: insulin promoter activators in MIN6 cells, imaging, high-content screening, mouse beta cells. MIN6 insulin promoter-GFP reporter; active compounds read high. 190,000 tested, 0.3% active. z-score at 5 µM;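 active = z-score above 3 at 5 µM with at least 500 cells counted in the well; inconclusive = wells under 500 cells, flagged as cytotoxic or low count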
HCT116 PTEN-null: growth suppression of PTEN-null HCT116, primary screen, cell-based, CellTiter-Glo; 140,000 tested, 1.2% active; viability, % at 10 µM; HCT116 PTEN-null viability, 60 h; active compounds read low;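 active = viability at or below a set limit, 4 SD under the median of all tested compounds, cut at about 3.7% in these data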;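 note: PTEN knockout HCT116 line with beta catenin targeted HCT116 as companion control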
HCT116 bCat-KO: primary screen for growth suppressors in beta-catenin knockout HCT116 cells (colon tumor, human) | AID 818, 2007 | viability, % at 10 µM | HCT116 beta-catenin knockout viability, CellTiter-Glo, 60 h; active compounds read low | 140,000 tested, 1.5% active;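 active = viability at or under a set limit, the compound median less 4 SD, cut at about 6% in these data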
Hits are given with their value; 0 = inactive; ? = inconclusive; - = no result given; + = active, no number.

SMILES | L major viab | Autophagy mod | INS promoter inh | Ins promoter up | HCT116 PTEN-null | HCT116 bCat-KO
CCS(=O)(=O)N1CCN(S(=O)(=O)c2ccccc2[N+](=O)[O-])CC1 | 0 | 0 | 0 | - | - | -
CCc1cccc(C)c1NC(=S)NCc1ccc2[nH]c(C)cc2c1 | 93 | 0 | 71 | 0 | 0 | 0
O=C(NCCSc1ccccc1)c1ccc(Br)cc1 | 0 | 0 | 0 | 0 | 0 | 0
CNC(=S)N(Cc1ccc(OC)cc1)Cc1cc2cccc(C)c2[nH]c1=O | 57 | 0 | 0 | 0 | - | -
CCN1/C(=C/c2cc[n+](CCCS(=O)(=O)[O-])c3ccccc23)Sc2ccccc21 | 100 | 0 | - | 6.1 | - | -
COC(=O)c1cc2sccc2n1Cc1nc(-c2ccc(OC)cc2)oc1C | 100 | 0 | - | 0 | 0 | 0
C=CCC(Nc1ccccc1)C12C=CC(O1)C(C(=O)OC)=C2C(=O)OC (centres undefined) | 0 | 0 | 0 | 0 | 1.9 | 2.3
CCOc1ccc(-c2nc(-c3ccc(OC)c(OC)c3)no2)cc1OCC | 0 | 0 | 0 | 0 | 0 | 0
Cc1cc(C(=O)CCl)c(C)n1CCc1ccc(F)cc1 | 100 | 0 | 100 | 0 | - | -
N#C/C(=C/c1ccc(N2CCOCC2)o1)c1ccc(Cl)cc1 | 0 | + | 0 | - | 0 | 0
CCCCn1c(SCC(=O)N2c3ccccc3CCc3ccccc32)nc2c1c(=O)n(C)c(=O)n2C | 0 | 0 | 0 | 0 | 0 | 0
CC(C)Cc1cc(C(=O)NCc2cccs2)no1 | 0 | 0 | 100.0 | - | 0 | 0
CCOc1cc(/C=C2/NC(=O)N(CC(=O)Nc3cccc(C)c3)C2=O)ccc1O | 0 | 0 | 0 | - | 0 | 0
OCC1(Cc2ccccc2)CCCN(Cc2cn[nH]c2-c2ccccc2)C1 (centres undefined) | 0 | 0 | - | 0 | - | -
COc1cc2c(cc1OC)-c1nncn1C(C)(C)C2 | 0 | 0 | - | 3.8 | 0 | 0
O=c1oc2ccccc2c(NC(c2ccccc2)c2ccccc2)c1[N+](=O)[O-] | 0 | 0 | 0 | 0 | 0 | 0
Cc1ccnc2nc(C(=O)NC3CCCc4ccccc43)nn12 (centres undefined) | 0 | 0 | - | 0 | - | -
O=C(NN1C(=O)c2ccccc2NC1c1cccnc1)c1ccccc1 (centres undefined) | 0 | 0 | 0 | - | - | -
CC1CC(C)(C)N2C(=O)C3(Nc4ccccc4S3)c3cccc1c32 (centres undefined) | 0 | 0 | 0 | - | 0 | 0
CCCNC(=O)Cn1cnc2sc(C(=O)Nc3cc(OC)c(OC)c(OC)c3)c(C)c2c1=O | 0 | 0 | - | 0 | 0 | 0
COc1cccc(-c2nn(C)c3sc(C(=O)NCc4ccc(C)o4)cc23)c1 | 0 | 0 | 62.5 | 0 | 0 | 0
O=C(NCc1ccc2c(c1)OCO2)C1CCC(=O)N1C1CCCCC1 (centres undefined) | - | - | - | 0 | - | -
COc1cccc(OCCNc2cc(Cl)ccc2[N+](=O)[O-])c1 | 0 | 0 | 78 | 0 | 0 | 0
Cc1oncc1C(=O)NC1CCCCC1 | 0 | 0 | 0 | 0 | - | -
CC12CCC(C(=O)N(Cc3ccccc3)Cc3ccccc3)(OC1=O)C2(C)C (centres undefined) | 72 | 0 | 0 | 0 | 0 | 0
SMILES | L major viab | Autophagy mod | INS promoter inh | Ins promoter up | HCT116 PTEN-null | HCT116 bCat-KO
O=C(Cc1ccccc1)c1nc2ccccc2s1 | 0 | 0 | 0 | 0 | 0 | 0
Cc1cc(Cl)ccc1OCCCC(=O)N1CCCCC1 | 0 | 0 | 0 | - | 0 | 0
Cc1cc(C(=O)COC(=O)c2ccc[nH]c2=O)c(C)n1-c1ccc(Br)cc1 | 0 | 0 | 0 | - | 0 | 0
C=CCN1C(c2ccc(Br)cc2)=CS/C1=C(/C#N)c1nnc(N2CCOCC2)n1-c1ccccc1 | 56 | 0 | 0 | 0 | 0 | 0
O=C(Nc1ccccc1N1CCCCC1)c1ccc(Cl)c([N+](=O)[O-])c1 | 0 | 0 | - | 0 | - | -
Cc1ccc(Nc2ccc(C(=O)N3CCCC3)cn2)c(C)c1 | 0 | 0 | 0 | 0 | 0 | 0
O=C(NCCc1ccccc1)C1CCN(C2CCN(Cc3ccc(CO)o3)CC2)CC1 | 0 | 0 | 0 | 0 | - | -
COc1ccc(CN(C(=O)c2nsc(Cl)c2Cl)C(C(=O)NC2CCCC2)c2ccc(C)cc2)cc1 (centres undefined) | 71 | 0 | - | 0 | 0 | 0
Cc1cc2cc(C(c3nnnn3Cc3ccco3)N3CCc4ccccc4C3)c(=O)[nH]c2cc1C (centres undefined) | 91 | 0 | - | 0 | 0 | 0
CCC(C)c1ccccc1NC(=O)COC(=O)CCc1cc(OC)c(OC)c(OC)c1 (centres undefined) | 51 | 0 | 0 | 0 | 0 | 0
O=C(NCc1ccccn1)c1c(O)c2cccc3c2n(c1=O)CC3 | 0 | 0 | 0 | 0 | 0.6 | 0.9
CCOC(=O)c1c(C)sc2c1N(C(=O)CCl)c1cc(Cl)ccc1S2 | 101 | + | 0 | 0 | 2.2 | 2.3
Cc1ccc(NC(=O)COC(=O)CCc2nc3ccccc3c(=O)[nH]2)c(Br)c1 | 0 | 0 | 0 | 0 | - | -
COc1ccc(OC)c(S(=O)(=O)N2C(C)CCCC2C)c1 (centres undefined) | 0 | 0 | 0 | 0 | 0 | 0
CN(Cc1ccccc1)c1nc2c(c(=O)[nH]c(=O)n2C)n1CCOc1ccccc1 | 55 | 0 | 0 | 0 | 0 | 0
CCN(CC)c1ccc(/C=N/Nc2nc3ccccc3[nH]2)cc1 | 100 | + | 0 | 0 | 1.6 | 2.8
CCCn1c2ccc(/C(C)=N\O)cc2c2cc(/C(C)=N/O)ccc21 | 59 | 0 | 0 | 0 | 0 | 0
Cc1ccc(C)c(OCC(O)CN2CCN(CCN3C(=O)c4cccc5cccc(c45)C3=O)CC2)c1 (centres undefined) | 100 | 0 | 0 | - | 1.2 | 1.1
COc1ccc(OC)c(S(=O)(=O)Nc2cc(OC)c(Cl)cc2OC)c1 | 62.3 | 0 | 0 | 0 | 0 | 0
CSc1nc2[nH]c3c(c2c2nnnn12)CCCC3 | 0 | 0 | 0 | 0 | 0 | 0
COc1cccc2cc(C(=O)NCC3CCCO3)c(=O)oc12 (centres undefined) | 0 | 0 | 0 | 0 | 0 | 0
Cc1ccc(OCCCOc2cccc3cccnc23)cc1C | 0 | 0 | 0 | 0 | 0 | 0
COc1cccc2c1OCC([C@@H]1C[C@H]3CN(Cc4cccc(Cl)c4)C(=O)[C@]34CCCN14)=C2 | 59 | 0 | - | - | - | -
COCCNCCCCOc1ccc(C)cc1[N+](=O)[O-] | 74 | 0 | 0 | - | 0 | 0
O=C(c1ccco1)N1CCN(Cc2nc(Cc3ccccc3)no2)CC1 | 0 | 0 | - | 0 | - | -
SMILES | L major viab | Autophagy mod | INS promoter inh | Ins promoter up | HCT116 PTEN-null | HCT116 bCat-KO
Cc1nnc(NC(=O)Nc2cccc(Cl)c2)s1 | 0 | 0 | 0 | 0 | 0 | 0
O=C(Nc1cc(C(F)(F)F)ccc1Cl)C(NCc1ccccc1)c1ccccc1 (centres undefined) | 92.4 | 0 | 0 | 0 | 0 | 0
Cc1nnc(Sc2cc(C(=O)NCCCN(C)Cc3ccccc3)c3ccccc3n2)s1 | 0 | 0 | 0 | 0 | 0 | 0
CN(C)CCNC(=O)Cc1c(C(=O)O)n(C)c2ccccc12 | 94 | 0 | 0 | - | - | -
COc1ccc(NC(=O)COC(=O)c2c(-c3ccccc3)noc2C)cc1 | 0 | 0 | 0 | 0 | 0 | 0
CCOCCCNCc1ccc(OCC(=O)N2CCOCC2)c(OC)c1 | 0 | 0 | - | 0 | - | -
NC(=O)c1cc(N2C(=O)C3CC=CCC3C2=O)ccc1N1CCCCC1 (centres undefined) | 0 | 0 | 0 | 0 | 0 | 0
